Reference: PubChem BioAssay (NCATS)
Values joined by “and” are separate entries in the source; they are usually repeats but may differ in a detail not shown here. Equal values may be shown once. Results filed as inconclusive are left out. Active and inactive are the calls of the source. Unless noted, calls come from the whole dose curve; as a rule, active = well fitted curve in the direction sought with a large enough effect; inconclusive = small, poorly fitted or top-dose-only effect, or another doubt; inactive = no such curve, though single readings can be large; an effect the other way counts as inactive or inconclusive.

What was measured:
[1] = target: Cellular tumor antigen p53 (Homo sapiens) (UniProt P04637); experiment: Primary qHTS for small molecule compounds that upregulate eGFP-tagged delta133p53alpha (in N-terminal) cells. (AID 2060322); details: NCI-H358 eGFP-delta133p53alpha fluorescence, 24 h; activation: stronger effect = higher value; note: nearly all actives have a fitted effect of over 75% in size; note: potency is the fitted concentration of half-maximal effect;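 for activation: 0% = DMSO vehicle and 100% = reference activator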
Sequence of Cellular tumor antigen p53 (Homo sapiens) (P04637 whole entry, looked up): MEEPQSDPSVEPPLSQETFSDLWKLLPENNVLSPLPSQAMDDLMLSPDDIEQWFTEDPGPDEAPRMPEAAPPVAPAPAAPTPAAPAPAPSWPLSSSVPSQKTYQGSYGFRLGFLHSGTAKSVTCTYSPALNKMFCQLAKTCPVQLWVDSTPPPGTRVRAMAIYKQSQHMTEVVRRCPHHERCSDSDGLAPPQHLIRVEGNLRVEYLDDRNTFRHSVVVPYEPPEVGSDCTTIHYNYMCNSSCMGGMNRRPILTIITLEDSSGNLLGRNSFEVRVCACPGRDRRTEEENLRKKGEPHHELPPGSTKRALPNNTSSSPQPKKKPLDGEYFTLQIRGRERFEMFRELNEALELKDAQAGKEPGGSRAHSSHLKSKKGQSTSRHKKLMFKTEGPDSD
Method in brief: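 NCI-H358 cells pre-induced 24 h with 10 ng/ml doxycycline to express N-terminal eGFP-delta133p53alpha, then dosed 24 h at 37C without doxycycline; fixed, Hoechst-stained, GFP intensity by laser scanning cytometry, normalized to DMSO (0%) and 57.5 uM 5-azacytidine (100%).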

[2] = target: Cellular tumor antigen p53 (Homo sapiens) (UniProt P04637); experiment: Primary qHTS for small molecule compounds that upregulate eGFP-tagged delta133p53alpha (in C-terminal) cells. (AID 2060324); details: NCI-H358 delta133p53alpha-eGFP (C-terminal tag), GFP fluorescence imaging, 24 h; series mostly up to 57.5 µM; note: potency is the fitted concentration of half-maximal effect
Method in brief: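 NCI-H358 cells with doxycycline-inducible D133p53a-eGFP (C-terminal tag), pre-induced 24 h with 100 ng/ml doxycycline, plated 800/well in doxycycline-free medium and treated 24 h at 37 °C with compound titrations. Cells were then fixed and Hoechst-stained, and GFP intensity was read by laser scanning cytometry.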

[3] = target: Aldehyde dehydrogenase, mitochondrial (Homo sapiens) (UniProt P05091); experiment: qHTS for Inhibitors of the Aldehyde Dehydrogenase Family (ALDH2) Validation screens (AID 2061302; active = well fitted inhibition curve with a large enough effect; title and protocol of this record describe different tests; note: potency is the fitted concentration of half-maximal effect); details: ALDH inhibition qHTS; series mostly up to 42.6 µM
[4] = target: Aldehyde dehydrogenase, mitochondrial (Homo sapiens) (UniProt P05091); experiment: qHTS for Inhibitors of the Aldehyde Dehydrogenase Family (ALDH2) Primary screen (AID 2061308); details: ALDH2 enzyme inhibition qHTS, 1536-well; series mostly up to 56 µM;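 note: plate controls were vehicle for no effect and reference inhibitor for full effect; nearly all actives have a fitted effect of over 55% in size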
[5] = target: Retinaldehyde dehydrogenase 3 (Homo sapiens) (UniProt P47895); experiment: qHTS for Inhibitors of the Aldehyde Dehydrogenase Family (ALDH1A3) Validation screen (AID 2061312); details: ALDH1A3 enzyme inhibition qHTS validation, fluorescence; series mostly up to 42.4 µM; note: nearly all actives have a fitted effect of over 45% in size; note: potency is the fitted concentration of half-maximal effect
[6] = target: Retinaldehyde dehydrogenase 3 (Homo sapiens) (UniProt P47895); experiment: qHTS for Inhibitors of the Aldehyde Dehydrogenase Family (ALDH1A3) Primary screen (AID 2061315); details: ALDH inhibition qHTS; series mostly up to 56 µM;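 note: plate controls were DMSO vehicle for no effect and reference inhibitor for full effect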
[7] = qHTS for Inhibitors of the Aldehyde Dehydrogenase Family (ALDH1A2, ALDH1A3, ALDH2, ALDH3A1) (AID 2061307); details: ALDH inhibition qHTS; series mostly up to 50.3 µM; note: nearly all actives have a fitted effect of over 50% in size; for Potency: test system not described further here; potency is the fitted concentration of half-maximal effect
[8] = target: Aldehyde dehydrogenase, mitochondrial (Homo sapiens) (UniProt P05091); experiment: qHTS for Inhibitors of the Aldehyde Dehydrogenase Family (ALDH2) Confirmatory screens (AID 2061303; active = well fitted inhibition curve with a large enough effect; title and protocol of this record describe different tests; note: nearly all actives have a fitted effect of over 45% in size; note: potency is the fitted concentration of half-maximal effect); details: ALDH inhibition qHTS; series mostly up to 45.4 µM
[9] = target: Retinaldehyde dehydrogenase 3 (Homo sapiens) (UniProt P47895); experiment: qHTS for Inhibitors of the Aldehyde Dehydrogenase Family (ALDH1A3) Confirmatory screens (AID 2061311); details: ALDH inhibition qHTS; series mostly up to 46 µM; note: potency is the fitted concentration of half-maximal effect; nearly all actives have a fitted effect of over 60% in size
[10] = target: Retinal dehydrogenase 2 (Homo sapiens) (UniProt O94788); experiment: qHTS for Inhibitors of the Aldehyde Dehydrogenase Family (ALDH1A2) Confirmation screens (AID 2061314); details: ALDH1A2 enzyme inhibition qHTS confirmation; series mostly up to 45.9 µM; note: % is set by controls: 0 for no effect and ±100 for the full control effect; nearly all actives have a fitted effect of over 65% in size
[11] = target: Aldehyde dehydrogenase 1A1 (Homo sapiens) (UniProt P00352); experiment: qHTS for Inhibitors of the Aldehyde Dehydrogenase Family (ALDH1A1) Confirmatory screens (AID 2061316); details: ALDH inhibition qHTS; series mostly up to 47.3 µM; note: nearly all actives have a fitted effect of over 65% in size; note: potency is the fitted concentration of half-maximal effect
[12] = BET inhibitor-based combinations targeting novel dependencies in MECOM-rearranged (r) AML: SET-2 cell line (AID 2202231); details: SET-2 AML cells viability, CellTiter-Glo luminescence, 48 h; viability: stronger effect = lower value, concentration not given here;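 note: plate controls were DMSO treated cells for no effect and wells without cells for full effect; nearly all actives have a fitted effect of over 35% in size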
Method in brief: (§1)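 Here, 11-point titrations of each agent were applied to 500 seeded cells and incubated 48 hr; CellTiter-Glo signal, scaled against DMSO and empty wells, was integrated as AUC, then Z-scored within the individual line.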

[13] = BET inhibitor-based combinations targeting novel dependencies in MECOM-rearranged (r) AML: OCI-AML3 cell line (AID 2202232); details: CellTiter-Glo luminescence, 48 h; Potency: OCI-AML3 viability; series mostly up to 46 µM; note: potency is the fitted concentration of half-maximal effect; nearly all actives have a fitted effect of over 35% in size
Method in brief: as §1

[14] = BET inhibitor-based combinations targeting novel dependencies in MECOM-rearranged (r) AML: AML-191 cell line (AID 2202236;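 note: plate controls were vehicle wells for no effect and wells without cells for full effect; nearly all actives have a fitted effect of over 35% in size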); details: AML-191 viability, CellTiter-Glo luminescence, 48 h; series mostly up to 46 µM
Method in brief: as §1

[15] = BET inhibitor-based combinations targeting novel dependencies in MECOM-rearranged (r) AML: AML-194 cell line (AID 2202237;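 note: plate controls were vehicle wells for no effect and wells without cells for full effect; nearly all actives have a fitted effect of over 40% in size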); details: AML-194 (MECOM-r AML) viability, CellTiter-Glo, 48 h; series mostly up to 46 µM
Method in brief: as §1

CN1CCC[C@@H]1Cc1c[nH]c2ccc(Nc3ncccc3[N+](=O)[O-])cc12
inactive: activation [1] -40.7% and 3.34% | Potency [2] | Potency [3] | Potency [4] | Potency [5] | Potency [6]

CC(C)(C)OC(=O)NC1[C@H]2CNC[C@@H]12 (stereo not given in full)
inactive: activation [1] -12.9% | Potency [2] | Potency [3]

CNCCc1ccc(O)c(O)c1
inactive: activation [1] -26.5% | Potency [2] | Potency [3]

CC(=O)[C@H]1CC[C@H]2[C@@H]3CC[C@H]4C[C@](C)(O)CC[C@]4(C)[C@H]3CC[C@]12C
inactive: activation [1] -8.47% and -37.3% | Potency [2] | Potency [3] | Potency [5]

c1ccc2c(N3CCNCC3)cccc2c1
inactive: activation [1] -14.7% | Potency [2] | Potency [3]

CCn1cnc2c(Nc3cccc(Cl)c3)nc(N[C@@H]3CCCC[C@@H]3N)nc21
active: Potency [1] 6.01 µM | Potency [2] 5.36 µM
inactive: Potency [3]

NNC(=O)c1ccc(O)cc1
inactive: activation [1] -20.3% | Potency [2] | Potency [3] | Potency [5]
active: Potency [7] 8.96 µM

c1ccc2c(c1)OCC(C1=NCCN1)O2 (stereo not given)
inactive: activation [1] -26.9% | Potency [3] | Potency [5]
active: Potency [2] 30.1 µM

CCCN1CCC[C@@H]2Cc3nc(N)ncc3C[C@H]21
inactive: activation [1] -29.3% and -27.1% | Potency [2] | Potency [3] | Potency [8] | Potency [7]

C[C@@H]1O[C@H](C[N+](C)(C)C)C[C@H]1O
inactive: activation [1] -7.38% | Potency [2] | Potency [3]

C[C@H]1C2Cc3ccc(O)cc3[C@@]1(C)CCN2CC1CC1
inactive: activation [1] -23.4% | Potency [2] | Potency [3] | Potency [5]

Cc1o[nH]c(=O)c1CC(N)C(=O)O (stereo not given)
inactive: activation [1] 16.8% | Potency [2] | Potency [3]

CN1CCc2cc(O)cc3c2[C@H]1Cc1ccc(O)c(O)c1-3
inactive: activation [1] -32.2% | Potency [2] | Potency [3] | Potency [7] | Potency [10] | Potency [11]
active: Potency [9] 12.7 µM

O=C(O)[C@@H]1CCN1
inactive: activation [1] -48.2% | Potency [2] | Potency [3] | Potency [5]

N#CCCN
inactive: activation [1] 1.42% | Potency [2] | Potency [3]

NC(C(=O)O)c1cc(=O)[nH]o1 (stereo not given)
inactive: activation [1] -10.1% | Potency [2] | Potency [3]

C=CCN1CC[C@]23CCCCC2[C@H]1Cc1ccc(O)cc13 (stereo not given in full)
inactive: activation [1] -35.3% | Potency [2] | Potency [3] | Potency [5]

OCc1cnc[nH]1
inactive: activation [1] -9.48% | Potency [2] | Potency [3]

NC(=O)CI
inactive: activation [1] 22% | Potency [2]
active: Potency [3] 5.01 µM | Potency [7] 28.3 µM | Potency [9] 6.34 µM | Potency [11] 20.1 µM

CC(O)(CS(=O)(=O)c1ccc(F)cc1)C(=O)Nc1ccc(C#N)c(C(F)(F)F)c1 (stereo not given)
inactive: activation [1] -7.17% and -30.6% and 1.43% | Potency [2] | Potency [3] | Potency [4] | Potency [5] | Potency [6] | viability [12] 92.1% | Potency [14] | Potency [15]
active: Potency [13] 0.0042 µM

CCCN1CC[C@@H]2c3cc(O)ccc3CC[C@@H]21
inactive: activation [1] -3.44% | Potency [2] | Potency [3] | Potency [5]

Cc1cc([C@@H]2CCCN2C)on1
inactive: activation [1] 4.82% | Potency [2] | Potency [3]

c1ccc2c(c1)[I+]c1ccccc1-2
active: Potency [2] 23.9 µM | Potency [3] 7.08 µM
inactive: activation [1] 35.2%

C[N+]1(C)CCN(c2ccccc2)CC1
inactive: activation [1] -0.912% | Potency [2] | Potency [3]

C[N+](C)(C)CC#CCOC(=O)Nc1cccc(Cl)c1
inactive: activation [1] 13.3% | Potency [2]
active: Potency [3] 10 µM | Potency [8] 10.1 µM | Potency [11] 22.5 µM

NCCc1ccc(S(=O)(=O)F)cc1
inactive: activation [1] -21.4% | Potency [2] | Potency [3]

Oc1ccc2c3c1O[C@H]1c4[nH]c5ccccc5c4C[C@@]4(O)C(C2)N(CC2CC2)CCC314 (stereo not given in full)
inactive: activation [1] -38.9% | Potency [2] | Potency [3]

O=C(NC1CN2CCC1CC2)c1cc2ccoc2cn1 (stereo not given)
inactive: activation [1] -11.8% | Potency [2] | Potency [3]

NCCc1c[nH]c2ccc(O)cc12
inactive: activation [1] -1.52% | Potency [2] | Potency [3]

O=C(O)Cc1cnc[nH]1
inactive: activation [1] -6.89% | Potency [2] | Potency [3]

O=c1ccc2[nH]cc(C3=CCNCC3)c2[nH]1
inactive: activation [1] -8.35% | Potency [2] | Potency [3] | Potency [7]
active: Potency [5] 0.398 µM

CC(=O)NCCc1c[nH]c2ccccc12
inactive: activation [1] -24.3% | Potency [2] | Potency [3] | Potency [4] | Potency [5] | Potency [6]
